Structures are written as SMILES. Several values for one entry are separate records, joined by “and”; a condition that tells them apart may be missing. Equal entries are not always repeated.

Conditions in all cases: concentration: 10 µM; 24 h
In test [1] the test system is HCC1569. As to the kind of experiment: cell number relative to DMSO (% of DMSO); higher = more cells (less growth inhibition / toxicity). The method, boiled down: (§1)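 In 384-well plates holding 800 HCC1569 or TDF cells per well in RPMI with 10% FBS, compounds were tested at 10 µM for 24 h at 37 °C in triplicate. Fixation used 3.7% formaldehyde. Staining used a rabbit anti-H1.0 antibody with an AlexaFluor 647 secondary, plus DAPI. Each value, H1.0 nuclear intensity or cell number, is a median of replicates shown as percent of the plate control, and HCC1569 values were smoothed for positional effects.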

Test [2] has as its system TDF. The test is described as above. In short, it runs like this:
as §1

Test [3] relates to TDF. As to the kind of experiment: H1.0 immunofluorescence intensity relative to DMSO (% of DMSO); higher = stronger H1.0 induction, active = 120 or more. The method, boiled down:
as §1

The subject of test [4] is HCC1569. As to the kind of experiment: H1.0 immunofluorescence intensity relative to DMSO (% of DMSO); higher = stronger H1.0 induction, active = 140 or more. The method, boiled down:
as §1
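Throughout, for H1.0 immunofluorescence intensity relative to DMSO: TDF is a line of transformed human dermal fibroblasts of mesenchymal origin.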
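Throughout, for cell number relative to DMSO: TDF denotes transformed human dermal fibroblasts of mesenchymal origin.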

Take `CCCCCC(O)C=CC1C=CC(=O)C1CC=CCCCC(=O)O` (configuration not stated) [Prostaglandin A2]: the figures for the cell number in test [1] and in test [2] were 103 and 110, respectively. The H1.0 immunofluorescence intensity was 95.6 (inactive) in test [3] and 104 (inactive) in test [4].

On to `Cc1cc(=O)oc2cc(O)ccc12` [4-Methylumbelliferone], for which the cell number in test [1] and in test [2] was 103 each time. Further, the H1.0 immunofluorescence intensity is 102 (inactive) in test [3] and 94.5 (inactive) in test [4].

For `CCCCCC(O)c1cccc(OCc2ccc3ccccc3n2)c1` (configuration not stated), the cell number in test [1] is 103 and 102; in test [2] it was 107 and 102. The H1.0 immunofluorescence intensity in test [3] was 104 (inactive) and 91.2 (inactive); in test [4], 110 (inactive) and 101 (inactive).

`CC(CSC(=O)c1ccccc1)C(=O)N1CC(Sc2ccccc2)CC1C(=O)[O-].CC(CSC(=O)c1ccccc1)C(=O)N1CC(Sc2ccccc2)CC1C(=O)[O-].[Ca+2]` (configuration not stated): the cell number is 106 in test [1] and 119 in test [2]. In addition, the figures for the H1.0 immunofluorescence intensity in test [3] and in test [4] were 93.2 (inactive) and 95.4 (inactive), respectively.

On to `CN[C@H](CC(=O)O)C(=O)O` [N-Methyl-D-aspartic acid], for which the cell number stood at 104 in test [1] and 109 in test [2]. For the same compound, the H1.0 immunofluorescence intensity was 85.2 (inactive) in test [3] and 98.8 (inactive) in test [4].

Turning to `CCCCCC(O)C=CC=CCC=CCCCCC(=O)O` (configuration not stated), the cell number in test [1] is 103; in test [2], 97.9. In addition, the H1.0 immunofluorescence intensity in test [3] was 97.2 (inactive); in test [4], 101 (inactive).

As for `CCCCCCCCCCCCCCCCCC(=O)NCC(COP(=O)([O-])OCC[N+](C)(C)C)OCC` (racemic) [rac-2-Ethoxy-3-octadecanamido-1-propylphosphocholine], the results for the cell number in test [1] and in test [2] were 39 and 54.4, respectively. The H1.0 immunofluorescence intensity in test [3] is 183 (active); in test [4], 153 (active).

Turning to `CCCCCCCC(=O)OCC(CO)OC(=O)CCCCCCC` (configuration not stated) [1,2-Dioctanoyl-SN-glycerol], the cell number in test [1] stood at 98.8; in test [2], 101. In addition, the H1.0 immunofluorescence intensity in test [3] was 92.3 (inactive); in test [4] it was 98.6 (inactive).

The record behind these values is the supplement of paper PMC7156485.
